Only some compounds are listed: those with a hit (about 5.2% of all), similar ones and a draw of the others.
EphB4 antag: EphB4-ephrin-B2 interaction antagonism. P54760. EphB4 LBD / TNYL-RAW-Alexa532 peptide, fluorescence polarization. inhibition, % at 7 µM. 97,000 tested, 0.15% active. AID 720;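 active = inhibition above the screen-wide mean inhibition plus 3 SD, cut at about 15% in these data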;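 also: 0% = DMSO wells and 100% = excess unlabeled TNYL-RAW peptide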
Target sequence (P54760 whole entry, looked up, the tested form may be a part): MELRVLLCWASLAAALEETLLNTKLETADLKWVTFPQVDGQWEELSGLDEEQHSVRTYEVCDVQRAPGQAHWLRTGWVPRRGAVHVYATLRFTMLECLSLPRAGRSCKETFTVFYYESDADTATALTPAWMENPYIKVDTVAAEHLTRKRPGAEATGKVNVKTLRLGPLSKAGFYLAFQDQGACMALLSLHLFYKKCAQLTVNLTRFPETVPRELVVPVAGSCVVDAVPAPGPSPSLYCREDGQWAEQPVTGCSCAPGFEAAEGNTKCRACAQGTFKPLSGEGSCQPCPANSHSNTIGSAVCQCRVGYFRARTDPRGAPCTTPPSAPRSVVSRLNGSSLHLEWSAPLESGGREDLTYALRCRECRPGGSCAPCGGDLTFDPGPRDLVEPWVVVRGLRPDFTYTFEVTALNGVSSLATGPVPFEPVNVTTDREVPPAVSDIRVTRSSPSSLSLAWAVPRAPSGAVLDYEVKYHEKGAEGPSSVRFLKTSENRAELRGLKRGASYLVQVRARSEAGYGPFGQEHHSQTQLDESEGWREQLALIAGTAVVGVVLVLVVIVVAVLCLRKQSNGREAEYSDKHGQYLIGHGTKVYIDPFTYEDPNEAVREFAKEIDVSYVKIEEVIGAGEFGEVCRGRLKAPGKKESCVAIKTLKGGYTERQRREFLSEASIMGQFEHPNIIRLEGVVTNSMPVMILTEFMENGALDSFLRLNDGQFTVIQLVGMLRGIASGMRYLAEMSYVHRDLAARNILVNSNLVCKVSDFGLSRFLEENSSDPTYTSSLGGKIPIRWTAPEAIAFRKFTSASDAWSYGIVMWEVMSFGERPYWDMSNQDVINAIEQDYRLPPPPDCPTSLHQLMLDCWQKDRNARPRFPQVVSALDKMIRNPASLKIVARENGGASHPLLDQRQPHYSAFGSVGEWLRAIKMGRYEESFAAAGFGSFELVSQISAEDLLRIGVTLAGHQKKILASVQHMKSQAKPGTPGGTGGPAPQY
PostGolgi ctrl: inhibits growth of the yeast control strain; efflux-deficient yeast background strain, growth absorbance A615, 16 h; 98,000 tested, 5% active; inhibition, % at 10 µM
Calb biofilm kill: kills Candida albicans biofilms; inhibition, % at 6 µM; C. albicans biofilm + clotrimazole, Alamar Blue; AID 834; 85,000 tested, 0.14% active;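 active = inhibition above 20%; inactive = inhibition below 20%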;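 also: preformed 24 hr biofilms exposed to compound for 48 hr; 0% = biofilm without compound and 100% = blank killed by clotrimazole plus chlorhexidine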
PostGolgi yeast: growth inhibition of a yeast mutant, post-Golgi transport screen | 98,000 tested, 0.9% active | post-Golgi transport phenotypic cell assay | inhibition, % at 10 µM;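 also: yeast cells grown in 1536-well plates; yeast grown about 18 h at 30C before absorbance read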
* marks the source's active call; other numbers are inactive results; x = no result given. Rule as the data show it, unless noted: active = inhibition above about 30%; inactive = the rest.

SMILES	EphB4 antag	PostGolgi ctrl	Calb biofilm kill	PostGolgi yeast
Cc1ccc(-c2cc(-c3cccc(F)c3)n[nH]2)c(O)c1	6	43*	0	-7
O=c1c(C(c2nnnn2C2CCCCC2)N2CCCCC2)coc2ccc(Cl)cc12 (stereo not drawn)	x	87*	8	77*
CCCCCCCCn1c(N2CCN(c3cccc(Cl)c3)CC2)nc2c1c(=O)[nH]c(=O)n2C	8	5	-3	-3
O=C(CSc1nnc(-c2cc3ccccc3cc2O)n1Cc1ccco1)N1CCc2ccccc2C1	1	80*	-4	2
Cc1ccc(CCNC(=O)C2CCCN(S(=O)(=O)c3cnc[nH]3)C2)cc1 (stereo not drawn)	1	28	-1	-4
COc1ccccc1CO/N=C/c1cccn1-c1nccc(N(C)C)c1C#N	1	1	-1	2
Cc1[nH]nc2c1C(CCc1ccccc1)C(C#N)=C(N)O2 (stereo not drawn)	x	x	9	x
Cc1nc2c3ccccc3nc(SCC(=O)N3CC(C)CC(C)C3)n2n1 (stereo not drawn)	-9	32*	8	0
CCOC(=O)c1c(CN2CCCCC2)oc2ccc(OC)cc12	-11	4	4	6
O=C(Cn1nnc(-c2ccccc2)n1)N=Nc1c(O)[nH]c2ccccc12	8	-2	5	5
CCOC(=O)c1c(C)nc2c(c1-c1ccccc1)C(=O)c1ccccc1-2	-1	35*	x	1
CCOC(=O)c1nnn(-c2nonc2N)c1CSc1ccc(C)cc1	-4	33*	0	7
CCCCCNC(=O)Cc1cc(=O)[nH]c(=O)[nH]1	-8	-1	9	5
COC(=O)C(NNc1ccccc1)(NC(=O)c1cccc(F)c1)C(F)(F)F (stereo not drawn)	3	-7	x	-3
O=C1CN(C(=O)c2ccc(Br)o2)C(c2ccccc2)c2cc(Cl)ccc2N1 (stereo not drawn)	-8	26	3	-15
COc1cc2c(cc1NS(=O)(=O)N1CCCC1)oc1ccccc12	2	49*	4	21
COc1cccc(OCC(O)CN2CCC(Cc3ccccc3)CC2)c1 (stereo not drawn)	-8	4	8	5
O=C(Nc1ccc(Cl)cc1)N(Cc1cccs1)Cc1cccs1	6	35*	4	2
NC(=O)c1oc2ccccc2c1NC(=O)C1CCCCC1	x	11	21*	7
Cc1nc(N2CCN(S(=O)(=O)c3ccccc3)CC2)c2c3c(sc2n1)CC(C)CC3 (stereo not drawn)	-5	30	x	-3
Cc1cccc(-n2c(=O)c3c(n4cnnc24)-c2ccccc2CC32CCCCC2)c1	12	46*	x	-18
Cc1ccc2cc(C)c(SCC#N)nc2c1	9	16	1	31*
O=C1c2ccccc2NC(c2ccc(Cl)cc2Cl)N1Cc1ccccc1 (stereo not drawn)	3	36*	6	12
CC(=O)c1c(C(C)=O)c(C)n(-c2nc(-c3ccc(C)c(C)c3)c(C)s2)c1C	-5	48*	8	-1
COC(=O)c1ccc(Cl)c(NC(=O)CSc2ncn[nH]2)c1	-2	31*	7	-3
SMILES	EphB4 antag	PostGolgi ctrl	Calb biofilm kill	PostGolgi yeast
CS(=O)(=O)NCCOc1ccc(S(=O)(=O)N2CCCc3ccccc32)cc1	-6	12	-3	-4
Cc1ccc(C)c(C(=O)NCc2ccncc2)c1	0	-3	0	35*
Oc1ccc(Br)cc1-c1nc2cnccn2c1NC1CCCCC1	1	86*	4	29
CCOc1ccccc1C(=O)N(Cc1ccccc1)Cc1cc2cc3c(cc2[nH]c1=O)OCCO3	3	x	-8	x
Cc1nn(-c2ccc(F)cc2)c2sc(C(=O)N3CCCCCC3)cc12	12	31*	-3	-7
O=C(c1cc(-c2cccs2)on1)N1CCN(C(c2ccccc2)c2ccccc2)CC1	4	4	-1	-13
Cn1c(COc2ccc(Cl)cc2)nnc1SCc1ncc(-c2ccccc2)o1	5	47*	9	21
CCc1nn(CC(=O)N2CCN(Cc3ccc4c(c3)OCO4)CC2)c(=O)c2cc3occc3n12	0	-4	4	3
CCC(OC(=O)C(NC(=O)c1ccccc1)c1ccccc1)C(=O)Nc1cc(C)on1 (stereo not drawn)	5	-6	2	42*
O=C(c1ccc(Cl)cc1)N1CCC(O)(CSc2ccc(Cl)cc2Cl)CC1	0	94*	x	15
COc1ccc(S(=O)(=O)N2CCCC2C(=O)Nc2ccc(C(C)=O)cc2)cc1 (stereo not drawn)	x	21	14	-4
CCC(CO)NC(=O)c1cc2c(s1)CCC2 (stereo not drawn)	-4	-4	x	31*

Source: PubChem (several laboratories)
